# Results: PubChem BioAssay
# Unmarked numbers belong to inactive results. Activity calls are given as the source filed them.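 Rule for the calls, unless noted: active = mean inhibition over 43.08%, the solvent-only control mean plus 3 SD; inactive = the rest.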
# How the values were obtained:
# [1] = molecular target: Nuclear receptor coactivator 3 (Homo sapiens) (UniProt Q9Y6Q9); assay: NCOA3 GAL4-fusion reporter inhibition – cell-based, luminescence, quadruplicate, confirmation (AID 588792); conditions: HEK293 GAL4-SRC3 luciferase reporter, at 3.6 µM, active compounds read high;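 note: 0% = DMSO treated cells and 100% = gossypol at 36 µM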
# [2] = tested on: transactivating tegument protein VP16 (Human herpesvirus 1), Gal4-VP16 luciferase reporter; assay: repression of VP16-driven luciferase reporter – cell-based, luminescence, high throughput, counter-screen for SRC3 inhibitor project (AID 588794; in the data active = inhibition above about 30%); conditions: mammalian cells, at 3.6 µM, active compounds read high
# [3] = molecular target: Nuclear receptor coactivator 1 (Homo sapiens) (UniProt Q15788); assay: NCOA1 GAL4-fusion reporter inhibition – cell-based, luminescence, quadruplicate, confirmation (AID 588820;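 active = mean inhibition above 46.68%, the untreated control wells mean plus 3 SD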;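 note: 0% = DMSO wells and 100% = gossypol 36 µM treated wells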); conditions: HEK293 GAL4-SRC1 luciferase reporter, at 3.6 µM, active compounds read high
# [4] = repression of VP16-driven luciferase reporter – cell-based, luminescence, high throughput, counter-screen for SRC1 inhibitor project (AID 588824; in the data active = inhibition above about 25%); conditions: cell-based VP16 transactivation luciferase luminescence; at 3.6 µM; active compounds read high
# [5] = StAR promoter reporter inhibitors, counter-screen for LRH-1 inverse agonist project, cell-based, luminescence, high throughput (AID 651611; in the data active = inhibition above about 28%); conditions: StAR promoter luciferase reporter counterscreen, at 3.6 µM, active compounds read high
# [6] = molecular target: Nuclear receptor subfamily 5 group A member 2 (Homo sapiens) (UniProt O00482); assay: NR5A2 activity suppression in reporter cells – cell-based, luminescence, confirmation (AID 651613; in the data active = inhibition above about 42%;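 note: HEK293T cells co-transfected with LRH-1 and StAR promoter luciferase reporter; 0% = vehicle wells and 100% = parental cells lacking receptor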); conditions: cell-based LRH-1 luciferase reporter, inverse agonism; at 3.6 µM; active compounds read high
# [7] = molecular target: Steroidogenic factor 1 (Homo sapiens) (UniProt Q13285); assay: inverse agonism at SF1 nuclear receptor – cell-based, luminescence, high throughput, counter-screen for LRH-1 inverse agonist project (AID 651614; in the data active = inhibition above about 44%;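 note: cells cotransfected with StAR promoter reporter and SF1 expression vector; 0% = vehicle on cells with receptor and 100% = vehicle on cells lacking receptor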); conditions: cell-based SF1 luciferase reporter, at 3.6 µM, active compounds read high
# [8] = compounds suppressing VP16-driven luciferase signal – cell-based, luminescence, high throughput, counter-screen for LRH-1 inverse agonist project (AID 651615; in the data active = inhibition above about 33%); conditions: Gal4-VP16 luciferase reporter cells, at 3.6 µM, active compounds read high
# [9] = tested on: transactivating tegument protein VP16 (Human herpesvirus 1); assay: compounds suppressing VP16-driven luciferase signal – cell-based, luminescence, single concentration, counter-screen for SRC2 inhibitor project (AID 652007; in the data active = inhibition above about 36%); conditions: cell-based VP16 transactivation luciferase reporter, at 8.9 µM, active compounds read high
# [10] = molecular target: Nuclear receptor coactivator 2 (Homo sapiens) (UniProt Q15596); assay: inhibition of GAL4-SRC2 driven luciferase expression – cell-based, luminescence, HEK293, triplicate, confirmation (AID 652008;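 active = mean inhibition above 46.5%, the solvent-only control mean plus 3 SD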;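 note: 0% = DMSO-treated cells and 100% = Gossypol at 36 µM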); conditions: HEK293 GAL4-SRC2 luciferase reporter, at 8.9 µM, active compounds read high
# Nuclear receptor coactivator 2 (Homo sapiens), sequence (Q15596 whole entry, looked up, the tested form may be a part): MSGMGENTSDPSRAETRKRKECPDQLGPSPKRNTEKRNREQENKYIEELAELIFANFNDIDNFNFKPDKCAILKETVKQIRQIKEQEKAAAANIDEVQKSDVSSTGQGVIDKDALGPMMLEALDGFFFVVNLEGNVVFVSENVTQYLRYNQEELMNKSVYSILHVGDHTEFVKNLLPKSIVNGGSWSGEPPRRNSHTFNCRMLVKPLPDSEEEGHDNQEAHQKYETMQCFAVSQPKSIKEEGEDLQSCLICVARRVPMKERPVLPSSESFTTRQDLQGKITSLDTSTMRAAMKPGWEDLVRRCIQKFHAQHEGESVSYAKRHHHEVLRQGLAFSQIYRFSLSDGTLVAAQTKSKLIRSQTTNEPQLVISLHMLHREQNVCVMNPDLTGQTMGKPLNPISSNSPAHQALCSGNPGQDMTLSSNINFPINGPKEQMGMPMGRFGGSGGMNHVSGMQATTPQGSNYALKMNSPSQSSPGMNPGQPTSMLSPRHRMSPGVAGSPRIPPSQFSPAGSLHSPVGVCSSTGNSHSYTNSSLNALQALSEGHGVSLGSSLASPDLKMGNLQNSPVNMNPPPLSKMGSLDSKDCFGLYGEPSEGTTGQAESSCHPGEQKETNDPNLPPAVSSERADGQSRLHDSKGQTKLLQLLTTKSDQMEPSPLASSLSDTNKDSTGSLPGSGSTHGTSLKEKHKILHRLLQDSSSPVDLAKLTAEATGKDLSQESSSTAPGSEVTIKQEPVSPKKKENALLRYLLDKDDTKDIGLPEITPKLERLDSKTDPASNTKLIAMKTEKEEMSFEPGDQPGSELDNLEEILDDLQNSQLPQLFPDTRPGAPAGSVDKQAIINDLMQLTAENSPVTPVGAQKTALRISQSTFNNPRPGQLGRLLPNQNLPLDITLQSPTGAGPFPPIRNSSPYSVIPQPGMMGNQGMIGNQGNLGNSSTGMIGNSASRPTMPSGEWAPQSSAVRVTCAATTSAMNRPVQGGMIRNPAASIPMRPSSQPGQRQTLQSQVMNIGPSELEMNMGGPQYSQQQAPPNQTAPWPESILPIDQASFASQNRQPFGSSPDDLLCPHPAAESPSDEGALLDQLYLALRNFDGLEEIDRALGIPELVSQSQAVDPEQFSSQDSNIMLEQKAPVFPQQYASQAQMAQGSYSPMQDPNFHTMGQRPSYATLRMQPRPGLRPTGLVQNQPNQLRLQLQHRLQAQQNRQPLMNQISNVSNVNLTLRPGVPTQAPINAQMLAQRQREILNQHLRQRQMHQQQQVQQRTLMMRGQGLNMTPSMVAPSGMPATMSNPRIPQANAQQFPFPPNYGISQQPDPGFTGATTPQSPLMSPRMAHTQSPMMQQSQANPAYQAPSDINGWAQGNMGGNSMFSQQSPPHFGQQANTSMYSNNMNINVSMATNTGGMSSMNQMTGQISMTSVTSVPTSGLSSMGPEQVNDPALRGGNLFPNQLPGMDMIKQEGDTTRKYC
# Nuclear receptor subfamily 5 group A member 2 (Homo sapiens), sequence (O00482 whole entry, looked up): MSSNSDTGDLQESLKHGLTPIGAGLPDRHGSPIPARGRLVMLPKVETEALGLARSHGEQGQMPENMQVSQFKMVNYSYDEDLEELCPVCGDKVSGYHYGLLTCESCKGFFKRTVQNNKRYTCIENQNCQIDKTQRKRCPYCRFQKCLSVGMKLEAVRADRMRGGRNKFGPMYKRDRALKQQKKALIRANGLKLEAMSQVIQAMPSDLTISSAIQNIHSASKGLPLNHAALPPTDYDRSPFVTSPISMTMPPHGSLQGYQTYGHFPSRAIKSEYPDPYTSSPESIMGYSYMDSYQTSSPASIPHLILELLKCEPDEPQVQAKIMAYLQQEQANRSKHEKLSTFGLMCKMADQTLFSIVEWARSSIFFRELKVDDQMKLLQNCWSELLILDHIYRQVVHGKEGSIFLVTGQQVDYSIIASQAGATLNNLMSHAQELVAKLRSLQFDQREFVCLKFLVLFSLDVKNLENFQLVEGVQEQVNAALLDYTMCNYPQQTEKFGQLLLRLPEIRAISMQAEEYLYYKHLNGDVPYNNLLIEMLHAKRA
# Nuclear receptor coactivator 1 (Homo sapiens), sequence (Q15788 whole entry, looked up, the tested form may be a part): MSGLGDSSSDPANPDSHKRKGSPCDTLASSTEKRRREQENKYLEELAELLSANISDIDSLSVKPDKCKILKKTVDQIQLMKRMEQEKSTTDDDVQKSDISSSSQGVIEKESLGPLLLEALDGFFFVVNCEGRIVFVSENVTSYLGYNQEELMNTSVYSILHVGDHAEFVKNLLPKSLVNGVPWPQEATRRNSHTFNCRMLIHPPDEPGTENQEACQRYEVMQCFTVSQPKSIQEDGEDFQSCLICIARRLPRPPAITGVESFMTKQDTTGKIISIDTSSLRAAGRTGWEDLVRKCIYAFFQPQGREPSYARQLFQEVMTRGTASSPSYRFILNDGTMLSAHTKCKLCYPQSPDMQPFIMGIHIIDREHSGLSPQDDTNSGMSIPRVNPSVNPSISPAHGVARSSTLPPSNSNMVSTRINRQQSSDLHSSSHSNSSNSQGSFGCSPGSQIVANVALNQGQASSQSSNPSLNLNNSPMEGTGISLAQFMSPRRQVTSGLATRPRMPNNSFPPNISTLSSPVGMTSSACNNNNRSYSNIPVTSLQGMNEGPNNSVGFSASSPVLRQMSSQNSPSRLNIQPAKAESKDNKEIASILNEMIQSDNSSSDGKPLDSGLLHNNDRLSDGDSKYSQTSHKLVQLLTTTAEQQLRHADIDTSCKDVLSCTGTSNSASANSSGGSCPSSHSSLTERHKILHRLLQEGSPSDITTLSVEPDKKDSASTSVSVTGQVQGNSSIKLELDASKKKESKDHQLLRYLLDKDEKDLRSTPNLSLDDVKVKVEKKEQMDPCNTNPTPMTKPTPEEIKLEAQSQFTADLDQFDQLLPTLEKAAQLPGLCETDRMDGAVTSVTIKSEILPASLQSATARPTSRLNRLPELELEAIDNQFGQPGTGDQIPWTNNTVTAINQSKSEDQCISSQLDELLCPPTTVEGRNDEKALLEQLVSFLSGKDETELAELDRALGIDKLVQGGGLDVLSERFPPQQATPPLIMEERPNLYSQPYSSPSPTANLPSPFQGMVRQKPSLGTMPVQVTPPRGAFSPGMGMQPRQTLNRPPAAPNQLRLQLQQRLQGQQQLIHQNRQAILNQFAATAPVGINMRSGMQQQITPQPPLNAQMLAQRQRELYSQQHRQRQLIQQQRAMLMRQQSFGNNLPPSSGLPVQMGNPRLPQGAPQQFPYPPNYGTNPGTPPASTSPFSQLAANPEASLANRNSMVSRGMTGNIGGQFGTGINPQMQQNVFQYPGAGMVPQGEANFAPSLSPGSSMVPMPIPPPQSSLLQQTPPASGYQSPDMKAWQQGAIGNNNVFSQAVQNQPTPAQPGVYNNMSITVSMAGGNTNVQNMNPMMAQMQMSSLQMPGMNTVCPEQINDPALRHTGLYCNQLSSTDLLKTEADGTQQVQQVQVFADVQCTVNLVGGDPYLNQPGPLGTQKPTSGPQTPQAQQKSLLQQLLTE
# Steroidogenic factor 1 (Homo sapiens), sequence (Q13285 whole entry, looked up, the tested form may be a part): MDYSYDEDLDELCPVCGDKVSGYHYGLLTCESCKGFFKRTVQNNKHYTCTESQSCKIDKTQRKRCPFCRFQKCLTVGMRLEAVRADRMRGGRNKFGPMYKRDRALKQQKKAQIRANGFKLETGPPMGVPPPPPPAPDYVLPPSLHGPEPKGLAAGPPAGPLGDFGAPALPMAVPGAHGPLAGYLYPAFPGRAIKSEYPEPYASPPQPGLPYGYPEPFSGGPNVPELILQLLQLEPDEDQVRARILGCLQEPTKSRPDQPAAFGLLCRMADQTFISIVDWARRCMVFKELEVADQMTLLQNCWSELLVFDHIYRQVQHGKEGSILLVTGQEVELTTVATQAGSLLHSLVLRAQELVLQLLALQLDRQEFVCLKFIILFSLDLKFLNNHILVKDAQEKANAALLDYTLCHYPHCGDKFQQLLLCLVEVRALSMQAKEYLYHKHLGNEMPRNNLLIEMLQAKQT
SMILES,inhibition [1],inhibition [2],inhibition [3],inhibition [4],inhibition [5],inhibition [6],inhibition [7],inhibition [8],inhibition [9],inhibition [10]
COc1cc2cc(C(=O)Nc3ccc4c(c3)OCCO4)[nH]c2cc1OC,27.4%,-26.5%,-2.55%,-48.8%,-32.3%,-49.1%,-20.5%,-35.9%,-41.9%,38.2%
CCCCCCCC/C=C\CCCCCCCC(=O)NCCc1ccc(O)c(O)c1,22%,-11.3%,-70%,-11.4%,-4.3%,-29.9%,4.21%,-16.1%,1.26%,21%
OCC1OC(n2ccc3c(NO)ncnc32)C(O)C1O (stereo not given),93.2% (active),88.2% (active),48.2% (active),87.4% (active),93.5% (active),108% (active),97% (active),96% (active),53.9% (active),51.5% (active)
COC(=O)Cc1ccc(NC(=O)c2ccc(C(C)(C)C)cc2)cc1,55.9% (active),40.7% (active),43.4%,44.8% (active),54.3% (active),76.9% (active),67.3% (active),50.8% (active),21.1%,92.9% (active)
Cc1ccc(NC(=O)O/N=C/c2c(C)nn(C(C)(C)C)c2C)cc1Cl,90.4% (active),88% (active),87.3% (active),85.3% (active),88.2% (active),93% (active),89.2% (active),86.5% (active),94.6% (active),98.3% (active)
O=[N+]([O-])c1nn(-c2ccc3c(c2)OCCO3)n(O)c1=Nc1ccccc1,81% (active),-12.3%,70.5% (active),16.2%,68.9% (active),44.6% (active),66.5% (active),33.9% (active),35.2%,91.4% (active)
CCC1(O)C(=O)OCc2c1cc1n(c2=O)Cc2cc3cc(O)ccc3nc2-1 (stereo not given),94.8% (active),79.2% (active),68.8% (active),77.4% (active),84.6% (active),104% (active),91.4% (active),83.8% (active),24.9%,39.5%
CCCc1ccc(C(=O)O/N=C(\N)c2ccccn2)cc1,16.8%,-24.7%,-82.5%,-63.2%,-12.5%,-85.8%,2.79%,-41.9%,-18.6%,31.1%
COc1ccc2c(c1)-c1c(ssc1=S)C(C)(C)N2,73.3% (active),54.6% (active),64% (active),50.3% (active),28.7% (active),46.7% (active),41.5%,67.9% (active),6.45%,49.7% (active)
Cc1ccc(-c2nc(-c3ccccn3)no2)cc1,59.3% (active),48.7% (active),29%,43.9% (active),39.1% (active),11%,52% (active),25%,66.8% (active),85.5% (active)
Cc1cc(C(=O)COC(=O)C2=COCCO2)c(C)n1-c1ccccc1,32.9%,5.84%,-53.9%,-37.1%,23.9%,-86.4%,26.1%,-34.8%,68.8% (active),66.6% (active)
O=C(N/N=C\c1ccc([N+](=O)[O-])o1)C1COc2ccccc2O1 (stereo not given),35.9%,9.31%,-8.42%,-19.5%,27.1%,40.7%,49.8% (active),-8.47%,40.8% (active),51.5% (active)
CCOC(=O)c1ccc(NC(=O)c2ccc(C)c(S(=O)(=O)N3CCOCC3)c2)cc1,31.4%,47.9% (active),3.47%,54.1% (active),65.1% (active),50.5% (active),66.5% (active),66% (active),47.4% (active),33.8%
Nc1ccc(Oc2cccc(Oc3ccc(N)cc3)c2)cc1,43.4% (active),29.6% (active),24.3%,27.6% (active),47.8% (active),75.6% (active),67.8% (active),47.5% (active),88.8% (active),92.8% (active)
O=C(CCCN1C(=O)S/C(=C\c2ccccc2)C1=O)NNC(=O)c1ccccc1O,66% (active),58.7% (active),54.6% (active),53.3% (active),54.9% (active),64% (active),53.8% (active),63.8% (active),89.2% (active),92.8% (active)
COC(=O)c1cn(NC(=O)c2cc([N+](=O)[O-])ccc2F)c(=O)c2ccccc12,83.8% (active),83.6% (active),51.1% (active),81% (active),89% (active),102% (active),92.9% (active),84.3% (active),27.7%,64.7% (active)
COc1cccc2c1C(=O)c1c(O)c3c(c(O)c1C2=O)CC(O)(C(=O)CO)CC3OC1CC(N(C)C)C(O)C(C)O1 (stereo not given),96.6% (active),97% (active),85.8% (active),96.7% (active),85.1% (active),107% (active),96% (active),96.5% (active),36.9% (active),57.6% (active)
Cc1cc(C(=O)CN2C(=O)c3ccccc3S2(=O)=O)c(C)n1CC1CCCO1 (stereo not given),82.9% (active),62.8% (active),77.7% (active),60% (active),78.1% (active),81% (active),80.4% (active),68.2% (active),63.7% (active),93.7% (active)
C/C(CC(C)(C)C1CCCCC1)=N\NC(N)=S,72.2% (active),60.3% (active),48.5% (active),59% (active),45.6% (active),80.8% (active),82.8% (active),68.6% (active),43.8% (active),38.4%
COc1cc(SC)ccc1C(=O)Nc1nc2ccccc2[nH]1,92.1% (active),90% (active),85.9% (active),89.4% (active),95.1% (active),103% (active),96.5% (active),92.6% (active),96.4% (active),99.5% (active)
O=C(NC1CCCCC1)C(c1cccnc1)N(C(=O)CCl)c1ccccc1Cl (stereo not given),81.8% (active),64% (active),67.1% (active),59.1% (active),54.7% (active),70.4% (active),67.5% (active),64.8% (active),38.6% (active),55.5% (active)
COc1cc(OC)cc(-c2cc3nc(C)c(CCC(=O)O)c(C)n3n2)c1,66.4% (active),69.9% (active),55.8% (active),64.1% (active),64.9% (active),76.4% (active),71% (active),69% (active),89.9% (active),93.3% (active)
Cc1c(/C(O)=C2/C(=O)C(=O)N(Cc3cccnc3)C2c2ccccn2)cnn1-c1ccccc1 (stereo not given),38.2%,3.13%,20.1%,-13.8%,42% (active),23.4%,36.8%,7.05%,11.9%,52.3% (active)
CCCS(=O)(=O)c1cnc(C2COc3ccccc3O2)nc1N (stereo not given),61.5% (active),44.9% (active),18.9%,33.6% (active),43.2% (active),2.93%,36.5%,23.1%,37.2% (active),75% (active)
Cc1c(/C(O)=C2/C(=O)C(=O)N(CCN3CCOCC3)C2c2ccccn2)cnn1-c1ccccc1 (stereo not given),62.5% (active),41.7% (active),54.5% (active),26.1% (active),68.9% (active),24.3%,75.2% (active),12.3%,68.5% (active),83.4% (active)
O=C(CSc1nnc(-c2cccnc2)s1)Nc1ccnc2ccccc12,32.3%,46.7% (active),-3.87%,51.2% (active),21%,57% (active),56.1% (active),55.6% (active),23.7%,35%
N#Cc1sc2nccc(Nc3ccccc3)c2c1N,87.1% (active),62.4% (active),62.9% (active),58.6% (active),32.5% (active),66.4% (active),48.8% (active),79.6% (active),4.1%,52.2% (active)
CC(C)(C)c1ccc(-c2noc(CCC(N)=O)n2)cc1,65.2% (active),51.9% (active),59.7% (active),56.7% (active),58.9% (active),70% (active),60.8% (active),58.4% (active),83.6% (active),94.2% (active)
CC(C)c1ccc(-c2nc3ccccc3s2)cc1,80.1% (active),73.8% (active),56% (active),53.8% (active),78.9% (active),42.9% (active),74.5% (active),51.7% (active),64.7% (active),86.8% (active)
O=c1ccc2ccccc2c2ccccc12,73.2% (active),70.8% (active),58.7% (active),70% (active),76.7% (active),93.6% (active),90.3% (active),88.1% (active),68.3% (active),84.5% (active)
